According to PubChem BioAssay (Tox21):
Inconclusive results are not listed. Where a call stands in place of a potency, no number is given. The source made the active and inactive calls. The call rests on the fitted dose curve; in most records, active means well fitted cell-killing curve with a large enough effect in the repeat runs; inconclusive means weak or mixed curves, or effect the other way; inactive means flat fitted curve, though single readings scatter. Positions of bridges follow the written chain, without caps; N, C: chain ends. Non-standard residues stand in square brackets, D forms with d. Residues, ends and D or L forms follow the SMILES beside them. *: point of attachment. Dab(CH2SO3H) = N[C@@H](CCNCS(=O)(=O)O)C(=O)O; X3 = CC[C@@H](C)CCCCC(=O)*; Dab = NCC[C@H](N)C(=O)O

Assay: qHTS assay to identify small molecule antagonists of the estrogen receptor alpha (ER-alpha) signaling pathway using the BG1 cell line - cell viability counter screen (AID 743081);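 further: compound given together with 17beta-estradiol as the ER stimulus; nearly all actives have a fitted effect of over 45% in size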
Conditions: BG1Luc4E2 viability, CellTiter-Fluor, 22 h; series mostly up to 70.3 µM
Potency means the concentration at half of the fitted maximal effect.

Structure (SMILES) | Potency
CC[C@H]1OC(=O)[C@H](C)C(=O)[C@H](C)[C@@H](O[C@@H]2O[C@H](C)C[C@H](N(C)C)[C@H]2O)[C@](C)(OC)C[C@@H](C)C(=O)[C@H](C)[C@H]2N(CCCCn3cnc(-c4cccnc4)c3)C(=O)O[C@]12C | inactive
O=P(O)(O)OP(=O)(O)OP(=O)(O)O | inactive
NC[C@@H]1CC[C@@H](N)[C@@H](O[C@H]2[C@H](O)[C@@H](O[C@H]3O[C@H](CO)[C@@H](O)[C@H](N)[C@H]3O)[C@H](N)C[C@@H]2N)O1 | inactive
CC(=O)OCC(=O)[C@@]1(O)CC[C@H]2[C@@H]3CCC4=CC(=O)CC[C@]4(C)C3=CC[C@@]21C | inactive
COc1c(Br)cc(Br)c(C)c1Br | inactive
CC12CCC(C[N+](C)(CCC[N+](C)(C)C)C1)C2(C)C (centres undefined) | inactive
O=C1c2c(O)cccc2[C@H]([C@@H]2O[C@H](CO)[C@@H](O)[C@H](O)[C@H]2O)c2cc(CO)cc(O)c21 | inactive
NCC(O)CC(=O)O (centres undefined) | inactive
CCOc1ccc(S(=O)(=O)O)c2cccnc12 | inactive
CC12CCC(C1)C(C)(C)C2=O (centres undefined) | inactive
CN1C(=O)C[C@@H](C(=O)N[C@@H](Cc2cnc[nH]2)C(=O)N2CCC[C@H]2C(N)=O)NC1=O | inactive
NC[C@H]1O[C@H](O[C@H]2[C@H](O)[C@@H](O[C@H]3O[C@H](CO)[C@@H](O)[C@H](N)[C@H]3O)[C@H](N)C[C@@H]2N)[C@H](N)C[C@@H]1O | inactive
NCC[C@H](O)C(=O)N[C@@H]1C[C@H](N)[C@@H](O[C@H]2O[C@H](CN)CC[C@H]2N)[C@H](O)[C@H]1O[C@H]1O[C@H](CO)[C@@H](O)[C@H](N)[C@H]1O | inactive
CC1(C)S[C@@H]2[C@H](NC(=O)[C@@H](NC(=O)N3CCNC3=O)c3ccccc3)C(=O)N2[C@H]1C(=O)O | inactive
CC(C)Cc1ccc([C@H](C)C(=O)O)cc1 | inactive
COc1cc2c(cc1OC)[C@@H](Cc1cc(OC)c(OC)c(OC)c1)[N+](C)(CCCOC(=O)CC/C=C/CCC(=O)OCCC[N+]1(C)CCc3cc(OC)c(OC)cc3[C@H]1Cc1cc(OC)c(OC)c(OC)c1)CC2 (some centres undefined) | inactive
COc1ccc(/C=N/NC(=O)c2ccncc2)c(C(=O)O)c1OC | inactive
C[C@]12O[C@H](C[C@]1(O)CO)n1c3ccccc3c3c4c(c5c6ccccc6n2c5c31)CNC4=O | 21.1 µM (active)
Cc1cc(-c2ccc(N=Nc3ccc4c(S(=O)(=O)O)cc(S(=O)(=O)O)c(N)c4c3O)c(C)c2)ccc1N=Nc1ccc2c(S(=O)(=O)O)cc(S(=O)(=O)O)c(N)c2c1O | inactive
CC(C)c1ncc([N+](=O)[O-])n1C | inactive
CC[C@H](C)C(=O)O[C@H]1CCC=C2C=C[C@H](C)[C@H](CC[C@@H]3C[C@@H](O)CC(=O)O3)[C@H]21 | inactive
CN(C)CCc1c[nH]c2ccc(Cn3cncn3)cc12 | inactive
C/C=C/C1=C(C(=O)O)N2C(=O)[C@@H](NC(=O)[C@H](N)c3ccc(O)cc3)[C@H]2SC1 | inactive
O=C1C2CC3CC1CC(O)(C3)C2 | inactive
COC(=O)C[C@](O)(CCCC(C)(C)O)C(=O)O[C@@H]1C(OC)=CC23CCCN2CCc2cc4c(cc2[C@H]13)OCO4 (some centres undefined) | inactive
CC[C@@H](C)CCCCC(=O)N[C@@H](CCNCS(=O)(=O)O)C(=O)N[C@H](C(=O)N[C@@H](CCNCS(=O)(=O)O)C(=O)N[C@H]1CCNC(=O)[C@H]([C@@H](C)O)NC(=O)[C@H](CCNCS(=O)(=O)O)NC(=O)[C@H](CCNCS(=O)(=O)O)NC(=O)[C@H](CC(C)C)NC(=O)[C@@H](CC(C)C)NC(=O)[C@H](CCNCS(=O)(=O)O)NC1=O)[C@@H](C)O (X3-[Dab(CH2SO3H)]T[Dab(CH2SO3H)][Dab][Dab(CH2SO3H)][dL]L[Dab(CH2SO3H)][Dab(CH2SO3H)]T; lactam 4-C) | inactive
CCC(NC(C)C)C(O)c1ccc(O)c(O)c1 (centres undefined) | inactive
CCCCCCCCCC[N+](C)(CCCCCCCCCC)CCC[Si](OC)(OC)OC | inactive
O=C1CCC(c2ccc(-n3ccnc3)cc2)=NN1 | inactive
